# The list is not random: actives were taken first. Their share in the collection is about 3.9%.
# CDK5 p35 inh: CDK5/p35 (human) kinase inhibition. Q00535+Q15078. Recombinant CDK5/p35, ADP-Glo luminescence, 60 min. inhibition, % at 10 µM. actives 0.01% (n = 330,000);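 active = highest replicate inhibition of at least 50% and at least 75% of replicates reaching 50%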;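 also: plate controls were DMSO neutral control for no effect and GW8510 at 10 µM for full effect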
# NSD2 inh: NSD2 (human) methyltransferase inhibition; inhibition, % at 12.5 µM; actives 0.54% (n = 310,000); O96028; AID 743445; NSD2 peptide methylation, AlphaScreen, 120 min; in the data active = inhibition above about 50%
# N-glyco inh: N-linked glycosylation inhibition; D54 ERlucT glycosylation luciferase reporter, 24 h; percent of 100 nM tunicamycin response; reporter increase, % at 12.5 µM; actives 0.23% (n = 360,000);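 active = mean luciferase reporter signal, scaled so untreated is 0 and the glycosylation-blocking control 100, at or above a set limit in every replicate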;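 also: luciferase carries N-glycosylation sites so blocking glycosylation raises the light; 0% = median of neutral control wells and 100% = median of 100 nM tunicamycin wells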
# SUMO Mot1 rescue: blocks SUMOylation pathway, rescuing yeast Mot1-301 growth | growth rescue, % at 18.8 µM | actives 1% (n = 320,000) | S. cerevisiae Mot1-301 growth rescue, ATP luminescence, 38.5C; percent above DMSO median, 100 means doubled;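 active = every valid replicate shows activation above 250% relative to neutral control wells; inactive = the rest, any valid replicate at or below 250%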;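 also: OY570 slx delta 5 strain wells were the positive control but not used for scaling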
# Casp6 inh: inhibitors of human caspase-6; P55212; purified caspase-6, Z-VEID-R110 cleavage fluorescence; inhibition, % at 12.5 µM; actives 0.53% (n = 350,000); AID 686996;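 active = mean inhibition across replicates at least about 35%, with every replicate also reaching that limit, limit read from the data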;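 also: 0% = median of neutral control wells and 100% = no fluorescence left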
# Target sequence (P55212 24-179 limits assumed): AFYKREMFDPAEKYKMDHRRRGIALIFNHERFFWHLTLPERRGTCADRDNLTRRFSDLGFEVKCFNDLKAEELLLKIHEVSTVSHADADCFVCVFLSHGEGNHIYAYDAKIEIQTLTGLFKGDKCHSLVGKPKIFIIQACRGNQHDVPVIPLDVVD
# Target sequence (P55212 194-293 limits assumed): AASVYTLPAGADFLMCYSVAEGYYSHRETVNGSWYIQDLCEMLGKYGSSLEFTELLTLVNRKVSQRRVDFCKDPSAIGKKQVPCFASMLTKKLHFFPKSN
# ALR H2O2 inh: blocks human ALR sulfhydryl oxidase activity. actives 3.8% (n = 290,000). inhibition, % (concentration not given with the values). AID 485317. P55789. purified ALR, DTT oxidation, H2O2 HRP-luminol luminescence;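 active = mean replicate inhibition above about 79%, with every replicate also reaching it, limit read from the data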
# Target sequence (P55789 whole entry, looked up): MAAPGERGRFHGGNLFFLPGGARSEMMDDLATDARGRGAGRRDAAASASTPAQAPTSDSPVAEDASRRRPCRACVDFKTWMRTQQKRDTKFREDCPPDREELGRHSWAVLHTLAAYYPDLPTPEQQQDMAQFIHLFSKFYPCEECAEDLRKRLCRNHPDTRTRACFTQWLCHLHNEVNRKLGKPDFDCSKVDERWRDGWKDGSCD
# AlphaScreen art: interferes with AlphaScreen signal, flagging NSD2 false positives; AID 1053174; shares compounds with NSD2 inh; AC35, µM (highest dose often 10 µM), inactives show at the highest dose activity change, negative = signal loss; AlphaScreen artifact counterscreen, preloaded methylated H4 peptide; actives 9.4% (n = 1,500); call rule not given here
# The depositor's hits bear a star; i = inactive; / = no result shown; + = active, no number.
SMILES,CDK5 p35 inh,NSD2 inh,N-glyco inh,SUMO Mot1 rescue,Casp6 inh,ALR H2O2 inh,AlphaScreen art
CCN1CCN(Cc2nc(N)nc(Nc3ccc(C)c(C)c3)n2)CC1,0,95*,0,-5,/,1,4%
CCOc1ccc(NC(=O)CSc2nc3ccccc3c(=O)n2CCCC(=O)N2CCCC2)cc1,2,118*,0,i,/,-9,3%
O=C(Nc1cc(F)ccc1F)N[C@H]1CC[C@H](CCn2cc(C3CC3)nn2)O[C@H]1CO,/,/,/,/,-2,/,/
Cc1cc(C)n(CC(O)COc2c(C)cccc2C)n1 (configuration not stated),0,55*,1,-20,-1,5,4%
COc1ccc(/C=C/CN2CCN(CC(C)C)C(CCO)C2)cc1 (configuration not stated),-3,4,-1,6,-1,-2,/
O=C(CS(=O)(=O)c1ccccc1)Nc1ccc(S(=O)(=O)Nc2ncccn2)cc1,1,-2,1,2,0,-15,/
O=C(CSc1ccc(Cl)cc1)Nc1cc(-c2nc3ncccc3o2)ccc1Cl,/,51*,/,/,-1,-9,-6%
C[C@@H]1CN([C@@H](C)CO)C(=O)c2cc(NC(=O)c3ccccc3)ccc2O[C@@H](C)CCCCO[C@H]1CN(C)C(=O)c1ccncc1,/,/,/,/,-3,/,/
COCCNC(=O)Cc1c(C)c2c(cc(C)c3c(C)coc32)oc1=O,2,51*,1,-4,0,-3,3%
CNC[C@H]1Oc2ccc(NC(=O)Nc3ccc(C(F)(F)F)cc3)cc2CC(=O)N([C@H](C)CO)C[C@@H]1C,/,/,/,/,-9,/,/
COc1ccc(NC(=O)CC2SC(=O)NC2=O)cc1 (configuration not stated),-4,7,2,-6,/,12,/
C[C@H](NC(=O)C[C@@H]1C[C@@H]2c3cc(NC(=O)CN(C)C)ccc3O[C@@H]2[C@H](CO)O1)c1ccccc1,/,/,/,/,-3,/,/
Cc1ccc(S(=O)(=O)/N=C2/NC(=O)/C(=C/c3ccc(Br)o3)S2)cc1,-5,70*,2,53,/,54,-2%
O=C(/C=C/c1ccco1)NC(=S)Nc1ccc(C(=O)O)cc1,-3,66*,0,-2,44*,/,-5%
CCOC(=O)C1CCCN(C(=O)/C=C/c2cc(OC)c(OC)c(OC)c2)C1 (configuration not stated),2,-3,2,3,1,/,/
CC1(C)Cc2cccc(OCC(=O)O)c2O1,1,54*,2,-1,/,-7,-1%
O=C(/C=C/c1ccco1)Nc1cccc(C(=O)Nc2ccccc2C(=O)O)c1,-8,76*,0,-5,60*,95*,0%
CN(C)C(=O)[C@@H]1[C@@H](CO)[C@@H]2Cn3c(ccc(-c4cncnc4)c3=O)[C@@H]2N1Cc1cc(F)ccc1F,/,/,/,/,3,/,/
Cc1ccc2nc(-c3ccc(O)c(O)c3)cn2c1,15,55*,-17,-13,38*,99*,-11%
COc1ccc(CN(C)C[C@@H]2OCCCC[C@@H](C)Oc3ccc(NC(=O)CCCN(C)C)cc3C(=O)N([C@@H](C)CO)C[C@@H]2C)cc1,/,/,/,/,3,/,/
O=C(NC1=NCCS1)c1csc2ccccc12,1,70*,-9,11,/,98*,-3%
CCOc1ccccc1NC(=O)N1CCCC1C(=O)NCc1cccs1 (configuration not stated),1,-9,0,-21,/,/,/
O=C(NCC1CC1)c1ccc(-n2ccnc2)c2ccoc12,/,63*,0,/,5,/,-3%
Cc1cc(C)c(NC(=O)C2CC(=O)N(c3ccc4c(c3)OCCO4)C2)c(C)c1 (configuration not stated),-2,106*,0,10,/,-1,-4%
COCCCNC(=O)COc1ccc(Cl)c(C)c1,0,56*,-1,-1,/,/,4%
SMILES,CDK5 p35 inh,NSD2 inh,N-glyco inh,SUMO Mot1 rescue,Casp6 inh,ALR H2O2 inh,AlphaScreen art
CC(=O)Oc1cccc2c1C(=O)C1CC=CC(OC(C)=O)C1C2=O (configuration not stated),-1,69*,12,/,7,/,8µM*
C[C@@H]1CCCCO[C@@H](CN(C)Cc2ccncc2)[C@H](C)CN([C@@H](C)CO)C(=O)c2cc(NS(=O)(=O)c3ccc(F)cc3)ccc2O1,/,/,/,/,0,/,/
O=C(O)C1CCN(C(=O)CSc2nc3ccccc3s2)CC1,1,-2,3,9,2,8,/
O=C1CCCC(O)=C1N=Nc1cccc(C(=O)O)c1,0,69*,0,-14,37*,-13,-2%
CC1=Nc2cccc3cccc(c23)N1C,2,+,5,3,/,99*,3%
O=C(N/N=C\c1ccc(F)cc1)c1ccc(Cn2cc(Br)c([N+](=O)[O-])n2)o1,-1,-1,1,-8,1,11,/
O=C(NCCc1ccccn1)C1CCCN1S(=O)(=O)c1ccc(Cl)cc1 (configuration not stated),0,119*,3,0,/,-24,-1%
O=C(NCc1ccc(F)cc1)C1CCCN1S(=O)(=O)c1ccccc1C(F)(F)F (configuration not stated),1,137*,0,-6,0,-1,-3%
Cc1ccccc1S(=O)(=O)N1C[C@H](O)COC[C@H]2O[C@@H](CC(=O)N3CCOCC3)CC[C@@H]21,/,/,/,/,-2,/,/
CNC(=S)NC(CC(=O)OC)c1ccc2c(c1)OCO2 (configuration not stated),1,56*,2,6,-5,/,-2%
Cc1ccc(-c2csc3nc(CN(C)Cc4ccccc4)[nH]c(=O)c23)cc1,-7,60*,0,4,5,-6,2%
C[C@@H]1CN([C@@H](C)CO)C(=O)Cc2cc(NC(=O)Nc3ccc4c(c3)OCO4)ccc2O[C@H]1CN(C)CC1CCCCC1,/,/,/,/,-5,/,/
COCC(=O)N(C)C[C@@H]1Oc2ncc(-c3ccc(C#N)cc3)cc2C(=O)N([C@@H](C)CO)C[C@H]1C,/,/,/,/,4,/,/
Cc1ccc(S(=O)(=O)Nc2cccc3c2O[C@@H](CN(C)C(=O)Nc2ccccc2)[C@@H](C)CN([C@@H](C)CO)C3=O)cc1,/,/,/,/,-1,/,/
Cc1ccc(C(=O)NC(=S)c2c(C)cc3ccccn23)cc1,/,92*,-1,/,-2,/,6.4µM*
C[C@@H]1CN([C@@H](C)CO)S(=O)(=O)c2ccc(C#CC3CCCC3)cc2O[C@@H]1CN(C)Cc1cncnc1,/,/,/,/,2,/,/
COc1cc(OC)c(C2CC(=O)N3CN(C)CSC3=C2C#N)cc1OC (configuration not stated),3,/,2,-5,3,-18,/
Cc1c(N=NC2=C(O)CC(C)(C)CC2=O)c(=O)n(-c2ccccc2)n1C,-1,96*,2,65,1,11,-2%

# Screening results: PubChem BioAssay, Broad Institute
